# Where “and” joins values, the source holds several entries; their conditions need not be identical. Equal values may be shown once. In all, about 350,000 compounds went through this assay and about 31,000 (8.9%) were called active. Another 15% or so got no clear call; they are omitted. Calls come from the whole dose curve; as a rule, active = well fitted inhibition curve with a large enough effect; inconclusive = small, poorly fitted or top-dose-only effect; inactive = no such curve, though single readings can be large or run the other way. What follows is part of a selection rich in actives, with near analogues and random picks from the rest. Some compounds were tested as several samples or in several runs, with calls that do not always agree.
# Target: Histone-lysine N-methyltransferase EHMT2 (Homo sapiens) (UniProt Q96KQ7)
# Test: qHTS Assay for Inhibitors of Histone Lysine Methyltransferase G9a; note: nearly all actives have a fitted effect of over 75% in size
# Conditions: G9a H3K9 monomethylation, AlphaScreen, 2 h; series mostly up to 59 µM; activity, negative = inhibition: at the top concentration
# Method in brief: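 AlphaScreen read-out: biotin-H3K9 peptide (500 nM) methylation by 20 nM enzyme with 20 uM SAM, 2 h at room temperature after 15 min compound preincubation; anti-monomethyl H3K9 antibody plus donor/acceptor beads, 10 min dark.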
# % is set by controls: 0 for no effect and ±100 for the full control effect; potency is the fitted concentration of half-maximal effect.
# Sequence of Histone-lysine N-methyltransferase EHMT2 (Homo sapiens) (Q96KQ7 913-1193 limits assumed): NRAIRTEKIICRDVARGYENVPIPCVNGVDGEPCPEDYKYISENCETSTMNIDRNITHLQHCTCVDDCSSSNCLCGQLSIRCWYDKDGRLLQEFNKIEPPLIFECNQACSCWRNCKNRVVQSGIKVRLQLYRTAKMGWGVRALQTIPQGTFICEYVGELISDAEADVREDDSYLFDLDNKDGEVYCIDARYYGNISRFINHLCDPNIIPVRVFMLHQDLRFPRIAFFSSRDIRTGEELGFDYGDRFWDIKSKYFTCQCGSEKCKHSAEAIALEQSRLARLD
Structure (SMILES),"activity, negative = inhibition",Potency
Cc1ccc(CNC(=O)CC(NC(=O)c2ccccc2)c2ccccc2)cc1 (configuration not stated),12.4% [at 12.7 µM] (inactive),–
CSCCC(NC(=O)c1ccccc1)C(=O)N1CCCCCCC1 (configuration not stated),35.6% [at 12.7 µM] (inactive),–
O=C(CSc1nnc(-c2cccs2)n1-c1ccccc1)NCc1ccco1,-5.59% [at 12.7 µM] (inactive),–
CCOc1ccc(NC(=O)COc2ccc(C(=O)N3CCC(C(N)=O)CC3)cc2OC)cc1,4.45% [at 0.501 µM] (inactive),–
COc1ccc(C(=O)NCC2CCCCC2)cc1S(=O)(=O)N1CCCC1,-36.7% [at 12.7 µM] (inactive),–
CCNC(=S)N(CCc1c(C)[nH]c2ccc(C)cc12)Cc1ccco1,–,50.1 µM (active)
COc1cccc(CNC(=O)COC(=O)CN2C(=O)NC3(CCCCC3C)C2=O)c1 (configuration not stated),7.7% [at 12.7 µM] (inactive),–
S=c1[nH]nc(/C=C/c2ccccc2)o1,–,22.4 µM (active)
CCN(CC(=O)Nc1c(F)cccc1F)C(=O)c1cnc(C)cn1,9.59% [at 2.33 µM] (inactive),–
COc1ccc(OC)c(CNC(=O)CN2C(=O)CCn3nc(-c4cn(C)c5ccccc45)cc32)c1,-26.2% (inactive),–
Cc1ccc2nc(NC(=O)CSc3nc(=O)n(CCCN(C)C)c4c3CCC4)sc2c1,–,39.8 µM (active)
Cc1ccc(-c2nnc(SCc3ccccc3C)o2)cc1,63.6% (inactive),–
CCC1CCCCN1Cc1c(O)ccc2c(=O)c(Oc3ccccc3Cl)c(C(F)(F)F)oc12 (configuration not stated),0.282% (inactive),–
COc1ccc(OCC(=O)NCCc2ccc(S(N)(=O)=O)cc2)cc1,-7.3% (inactive),–
COC(=O)[C@H](Cc1ccccc1)NC(=O)[C@@H]1C[C@H]1[C@@H](NC(=O)OCc1ccccc1)c1ccccc1,4.81% [at 102 µM] (inactive),–
CCOCCCNC(=O)c1ccc2nc(CCc3ccccc3)oc2c1,-2.67% (inactive),–
COc1ccc(Cn2c(C(=O)O)c(CNCCc3cccs3)c3ccc(OC)cc32)cc1,6.08% (inactive),–
COc1ccc(C2CC(=O)Oc3ccc(C(C)(C)C)cc32)cc1 (configuration not stated),–,inactive and 44.7 µM (active)
Cc1ccccc1CN1C(=O)c2ccccc2Sc2ccc(C(=O)NCCCN3CCOCC3)cc21,-26.2% (inactive),–
COc1ccc(C(CC(=O)N2CCN(c3ccccc3)CC2)c2c(O)cc(OC)cc2OC)cc1 (configuration not stated),-0.615% [at 12.7 µM] (inactive),–
Cc1cc(F)ccc1NC(=O)C(C)n1c2ccccc2c2nc(=O)cc(C)n21 (configuration not stated),7.01% [at 102 µM] (inactive),–

Structure (SMILES),"activity, negative = inhibition",Potency
Cc1nnc(SCC(=O)Nc2ccc(S(=O)(=O)Nc3ccc(Cl)nn3)cc2)s1,–,79.4 µM (active)
CCOC(=O)c1c(NC(=S)Nc2ccccc2)sc2c1CCN(C)C2,–,44.7 µM (active)
CC(=O)N(OCc1ccc(OC(C)C)c(Cl)c1)C(C)=O,-0.368% [at 102 µM] (inactive),–
Cc1ccccc1CNC(=O)c1ccc(NC(=O)N2CCCCc3ccccc32)cc1,15.8% (inactive),–
O=c1[nH][nH]c(=O)c2cc(N3CCCC3)ccc12,-1.28% [at 102 µM] (inactive),–
Cc1ccccc1CCNC(=O)C1CCN(c2nc3ccccc3nc2C(F)(F)F)CC1,6.11% (inactive),–
COc1ccc(NC(=O)c2ccc3nc(CCc4ccccc4)oc3c2)c(OC)c1,6.98% (inactive),–
COC(=O)Cc1ccc(NC(=S)NCc2ccccc2)cc1,10% (inactive),–
CC(C)c1ccc(NC2CCCN(C(=O)c3ccncc3)C2)cc1 (configuration not stated),13.6% [at 102 µM] (inactive),–
CCOCCc1nn2c(=O)cc(COC(=O)CNC(=O)c3ccc(C(C)(C)C)cc3)nc2s1,27.8% (inactive),–
COc1cccc(/C=N/NC(=O)c2[nH]nc3c2CCc2ccccc2-3)c1O,–,50.1 µM (active)
Cn1c(CC(=O)Nc2ccc(F)cc2)nnc1SCC(=O)NC1CCCCC1,2.6% (inactive),–
CCOC(=O)c1[nH]c2ccccc2c1N=C(C)N(CC)CC,23.3% (inactive),–
O=S(=O)(NCCc1ccccc1)c1ccccc1,-4.81% (inactive),–
Cc1nc2ccccc2n1CC(=O)N/N=C/c1cccnc1,-0.153% [at 102 µM] (inactive),–
O=C(CSc1ncn[nH]1)Nc1nsc(-c2ccccc2)n1,2.39% (inactive),–
COCCCn1c(SCC(=O)NC2CCCC2)nnc1-c1ccccc1,23% [at 102 µM] (inactive),–
COc1ccc2oc(-c3ccc(C)c(NC(=O)c4sc5ccccc5c4Cl)c3)nc2c1,-23.3% (inactive),–
OC(CNCCc1ccc(Cl)cc1Cl)COc1ccccc1 (configuration not stated),–,25.1 µM (active)
COc1ccccc1C(=O)N1CCN=C1SCc1cccnc1,4.75% [at 12.7 µM] (inactive),–
CCN(Cc1ccccc1)Cc1c(O)ccc2c(=O)c(-c3ccc(Cl)cc3Cl)coc12,-2.39% (inactive),–

Structure (SMILES),"activity, negative = inhibition",Potency
COc1cccc(CNC(=O)CCc2nc(-c3ccc(C)cc3)no2)c1,20.6% (inactive),–
Cc1ccc(S(=O)(=O)N(Cc2cccc([N+](=O)[O-])c2)C(=O)N2CCN(C)CC2)cc1,6.51% [at 2.33 µM] (inactive),–
CCOc1ccc(CC(=O)NC2CCN(Cc3ccccc3)CC2)cc1,-4.74% [at 102 µM] (inactive),–
CC1CCC(NC(=O)CNC(=O)c2ccc3ccccc3c2)CC1 (configuration not stated),5.09% [at 0.501 µM] (inactive),–
COc1ccc(Cl)cc1NC(=O)CN(C)C(=O)c1ccc2n[nH]nc2c1,15.9% [at 12.7 µM] (inactive),–
O=S(=O)(c1ccc(Br)cc1)c1nnn2c1nc(NC1CCCCCC1)c1sccc12,-20.4% (inactive),–
CCOC(=O)c1ccccc1CN1C(=O)c2ccccc2S1(=O)=O,28.8% [at 102 µM] (inactive),–
Cc1nc2ccccc2c(=O)n1-c1ccc(NS(=O)(=O)c2ccc(F)cc2F)cc1,0.725% [at 102 µM] (inactive),–
Cc1ccc(N/N=C2\COC(C)(C)CC2=O)cc1,–,44.7 µM (active)
Cc1oc2ccc(O)c(CN3CCC(C)CC3)c2c1C(=O)Nc1ccccc1,-28.5% (inactive),–
Cc1ccccc1NC(=S)N(CCCN1CCOCC1)Cc1cccs1,15% (inactive),–
FC(F)(F)Oc1ccc(NC(=S)NCc2ccccc2)cc1,9.57% [at 102 µM] (inactive),–
CC(=O)c1c(C)n(-c2ccc(N(C)C)cc2)c2ccc(OCC(N)=O)cc12,–,50.1 µM (active)
O=C(COc1ccccc1F)OCc1cc(=O)n2nc(C3CCCCC3)sc2n1,8.46% (inactive),–
CCOC(=O)N1CCN(Cc2nc(N)nc(Nc3ccc(C)cc3)n2)CC1,-23.8% [at 2.33 µM] (inactive),–
COC(=O)C1CCN(C(=O)c2cc(=O)[nH]c3ccccc23)CC1,0.366% [at 102 µM] (inactive),–
CCOc1ccccc1CNC(=O)C1CCCN(S(=O)(=O)c2ccc3c(ccn3C)c2)C1 (configuration not stated),4.5% (inactive),–
CCCC1CCC(=NNC(=S)NCCc2ccccc2)CC1 (configuration not stated),–,14.1 µM (active)
Oc1cc(O)c2c(c1)OC(c1ccc(O)c(O)c1)C(O)C2 (configuration not stated),–,2.51 µM (active)
COc1ccc2[nH]cc(CCN3C(=O)c4ccc(C(=O)O)cc4C3=O)c2c1,8.52% [at 102 µM] (inactive),–
